Values without a mark were called inactive. Results filed as inconclusive are left out. Entries that show only a call come without a potency. Active and inactive are the calls of the source. Unless noted, the call rests on the fitted dose curve; in most records, active means well fitted curve in the direction sought with a large enough effect in the repeat runs; inconclusive means weak or mixed curves; inactive means no such curve, though single readings can be large; an effect the other way counts as inactive or inconclusive.
How the values were obtained:
[1] = qHTS assay for small molecules that induce genotoxicity in human embryonic kidney cells expressing luciferase-tagged ATAD5 (AID 651632); further: nearly all actives have a fitted effect of over 15% in size
Procedure, shortened: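 Reporter cells (HEK293T) express luciferase-tagged ATAD5, a protein that accumulates after DNA damage. Treat 16 hr at 37C/5% CO2, add Amplite, wait 30 min at RT, and read luminescence.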

[2] = qHTS assay for small molecule agonists of the p53 signaling pathway - cell viability (AID 651633; calls by dose curve;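 further: p53RE-bla HCT reporter cells with a stable beta-lactamase p53 reporter; nearly all actives have a fitted effect of over 30% in size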)
Procedure, shortened: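 p53RE-bla cells, seeded at 4,000 per well and rested 5 h at 37 C/5% CO2, received compounds in DMSO for 16 h at 37 C. CellTiter-Glo was then added, and luminescence was read after 30 min at room temperature to gauge cytotoxicity.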

[3] = qHTS assay for small molecules that induce genotoxicity in human embryonic kidney cells expressing luciferase-tagged ATAD5 - cell viability (AID 651634; calls by dose curve; further: nearly all actives have a fitted effect of over 25% in size)
Procedure, shortened: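 Seeding of 2,000 HEK293T ATAD5-luciferase cells per well preceded pin-tool compound transfer. Plates sat 15.5 hr at 37C under 5% CO2, then fluorescence was read after 30 min with CellTiter-Fluor.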

[4] = qHTS assay for small molecule disruptors of the mitochondrial membrane potential (AID 720635); further: potency means the concentration at half of the fitted maximal effect
Procedure, shortened: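 HepG2 cells (2,000/well) attached overnight at 37C, then took compound for 1 hr at 37C, 5% CO2. Mito-MPS dye was added for 30 min; fluorescence was read at 490/535 nm (monomers) and 540/590 nm (aggregates).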

[5] = qHTS assay to test for compound auto fluorescence at 535 nm (green) in HepG2 cells (AID 720675)
[6] = qHTS assay to test for compound auto fluorescence at 460 nm (blue) in HEK293 cells (AID 720678)
Procedure, shortened: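 Blue read-out at excitation 405 nm and emission 460 nm follows overnight compound exposure of HEK293 cells at 37C in 5% CO2. Activity is given as auto fluorescence equivalency to triamterene.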

[7] = qHTS assay to test for compound auto fluorescence at 590 nm (red) in HEK293 cells (AID 720679)
Procedure, shortened: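 Red channel, Ex/Em 540/590nm; signal expressed as equivalency to Rose Bengal sodium. HEK293, 2,000 cells/well, 10% dialyzed FBS; 23 nL compound pinned after 4-5 hr attachment; overnight 37C/5% CO2 before reading.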

[8] = qHTS assay to test for compound auto fluorescence at 535 nm (green) in HEK293 cells (AID 720680)
[9] = qHTS assay to test for compound auto fluorescence at 460 nm (blue) in HEK293 cell free culture (AID 720681)
Procedure, shortened: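 Test compounds were pinned into cell-free culture medium (DMEM with 10% FBS) and fluorescence was read directly at Ex/Em 405/460 nm. Signals were expressed as fluorescence equivalents of triamterene, with DMSO vehicle as control.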

[10] = qHTS assay to test for compound auto fluorescence at 535 nm (green) in HEK293 cell free culture (AID 720682)
Procedure, shortened: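 Measurement is a direct plate read of green fluorescence (485 nm in, 535 nm out) after compound addition to serum-supplemented DMEM lacking cells, with fluorescein used to express intensities.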

[11] = qHTS assay to test for compound auto fluorescence at 590 nm (red) in HEK293 cell free culture (AID 720683)
Procedure, shortened: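 Tox21 10K library compounds were pinned into cell-free DMEM with 10% FBS and fluorescence was read at excitation 540 nm. Activity is expressed as Rose Bengal sodium equivalency.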

[12] = qHTS assay to test for compound auto fluorescence at 590 nm (red) in HepG2 cell free culture (AID 720684)
Procedure, shortened: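 Measured in medium alone (MEM containing 10% FBS) following pintool addition of compound; emission at 590 nm with 540 nm excitation, referenced to Rose Bengal sodium.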

[13] = qHTS assay to test for compound auto fluorescence at 460 nm (blue) in HepG2 cell free culture (AID 720685)
Procedure, shortened: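 Compound (23 nL) or DMSO pinned into cell-free MEM with 10% FBS; blue fluorescence read at 405/460 nm excitation/emission, expressed as auto-fluorescence equivalency to triamterene.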

[14] = qHTS assay to test for compound auto fluorescence at 535 nm (green) in HepG2 cell free culture (AID 720686)
[15] = qHTS assay to test for compound auto fluorescence at 460 nm (blue) in HepG2 cells (AID 720687)
Procedure, shortened: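 Cells (2,000/well in MEM with 10% FBS) attached overnight at 37 C, then were exposed to compound or DMSO for 1 hr at 37 C, 5% CO2. Fluorescence read at Ex/Em 405/460 nm, expressed as triamterene-equivalent signal.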

[16] = target: Glucocorticoid receptor (Homo sapiens) (UniProt P04150); assay: qHTS assay to identify small molecule agonists of the glucocorticoid receptor (GR) signaling pathway (AID 720691; active means well fitted activation curve with a large enough effect in the signal ratio in the repeat runs, not every such curve was filed as active; the % refers to the signal ratio); conditions: GR-bla HeLa, beta-lactamase reporter ratio, 18 h; activation: at 62.4 µM (top of the series) unless noted
Glucocorticoid receptor (Homo sapiens), sequence (P04150 whole entry, looked up): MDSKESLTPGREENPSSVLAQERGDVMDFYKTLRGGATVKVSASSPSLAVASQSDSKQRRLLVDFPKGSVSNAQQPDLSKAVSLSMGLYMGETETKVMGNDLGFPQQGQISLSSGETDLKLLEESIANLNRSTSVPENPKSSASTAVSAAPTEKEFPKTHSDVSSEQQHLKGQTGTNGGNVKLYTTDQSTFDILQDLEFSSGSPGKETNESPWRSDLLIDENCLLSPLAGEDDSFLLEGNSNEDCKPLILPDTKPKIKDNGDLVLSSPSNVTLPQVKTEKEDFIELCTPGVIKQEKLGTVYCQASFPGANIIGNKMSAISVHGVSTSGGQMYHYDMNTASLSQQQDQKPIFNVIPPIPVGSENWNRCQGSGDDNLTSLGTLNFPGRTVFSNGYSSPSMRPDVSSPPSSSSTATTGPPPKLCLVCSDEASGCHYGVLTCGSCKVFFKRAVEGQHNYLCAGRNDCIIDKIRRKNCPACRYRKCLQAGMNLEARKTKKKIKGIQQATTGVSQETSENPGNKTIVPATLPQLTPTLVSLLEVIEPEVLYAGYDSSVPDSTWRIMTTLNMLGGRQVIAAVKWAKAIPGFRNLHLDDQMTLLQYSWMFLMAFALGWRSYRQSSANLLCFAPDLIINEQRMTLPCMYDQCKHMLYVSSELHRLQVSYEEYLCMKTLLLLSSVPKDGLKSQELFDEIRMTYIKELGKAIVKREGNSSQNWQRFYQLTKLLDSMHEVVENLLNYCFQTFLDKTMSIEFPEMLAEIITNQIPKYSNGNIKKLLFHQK
Procedure, shortened: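 Reporter read-out: fluorescence intensity following 2 h room-temperature LiveBLAzer B/G FRET substrate loading. Prior step: GR-bla HeLa cells held 4 h, then treated 18 h at 37 C.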

[17] = qHTS assay for small molecule disruptors of the mitochondrial membrane potential - cell viability (AID 720634; calls by dose curve;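 further: human HepG2 liver cancer cells; nearly all actives have a fitted effect of over 20% in size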)
Procedure, shortened: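 Measuring cytotoxicity alongside mitochondrial potential, the screen quantified ATP by luminescence in HepG2 cells after 1 hr compound incubation and a 30 min room-temperature CellTiter-Glo step.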

[18] = qHTS assay to test for compound auto fluorescence at 590 nm (red) in HepG2 cells (AID 720674)
Procedure, shortened: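 Compound auto-fluorescence is scored relative to Rose Bengal sodium, measured at 540/590 nm in live HepG2 cultures after 1 hr compound contact (37 C, 5% CO2).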

[19] = target: Glucocorticoid receptor (Homo sapiens) (UniProt P04150); assay: qHTS assay to identify small molecule antagonists of the glucocorticoid receptor (GR) signaling pathway (AID 720692; active means well fitted inhibition curve with a large enough effect in the signal ratio in the repeat runs, not every such curve was filed as active; the % refers to the signal ratio)
Procedure, shortened: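 Dexamethasone (5 nM final) stimulated a stably integrated GRE-beta-lactamase reporter in HeLa cells during 18 h co-incubation with compounds; signal was quantified as fluorescence intensity of B/G FRET substrate after 2 h.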

Row | Compound | Potency [1] | Potency [2] | Potency [3] | Potency [4] | Potency [5] | outcome [6] | Potency [7] | outcome [8] | outcome [9] | outcome [10] | Potency [11] | Potency [12] | outcome [13] | Potency [14] | outcome [15] | Potency [16] | Potency [17] | Potency [18] | Potency [19]
1 | O=S(=O)(Oc1ccc(Cl)cc1)c1ccccc1 | inactive | inactive | inactive | 19.3 µM (active) | inactive | inactive | inactive | inactive | inactive | inactive | inactive | inactive | inactive | inactive | inactive | inactive | – | – | –
2 | CCCCCCCC/C=C\CCCCCCCC(=O)OCC | inactive | inactive | inactive | – | inactive | inactive | inactive | inactive | inactive | inactive | inactive | inactive | inactive | inactive | inactive | – | inactive | inactive | inactive
3 | CO[C@@H]1[C@H](OC(=O)/C=C/C=C/C=C/C=C/C(=O)O)CC[C@]2(CO2)[C@H]1[C@@]1(C)O[C@@H]1CC=C(C)C | inactive | inactive | inactive | – | inactive | inactive | inactive | inactive | inactive | inactive | inactive | inactive | inactive | inactive | inactive | inactive | inactive | inactive | –
4 | OC(CN1CCC(Cc2ccc(F)cc2)CC1)c1ccc(Cl)cc1 (stereo not given) | inactive | inactive | inactive | – | inactive | inactive | inactive | – | inactive | – | – | inactive | inactive | inactive | – | inactive | inactive | – | –
5 | CCOC(=O)C1=C[C@]2(CC)CCCN3CCc4c(n1c1ccccc41)[C@@H]32 | inactive | inactive | inactive | – | inactive | inactive | – | inactive | inactive | inactive | inactive | inactive | inactive | inactive | inactive | inactive | inactive | inactive | inactive
6 | COc1ccnc(CS(=O)c2nc3ccc(OC(F)F)cc3[nH]2)c1OC (stereo not given) | inactive | inactive | inactive | – | inactive | inactive | inactive | inactive | inactive | inactive | inactive | inactive | inactive | inactive | inactive | inactive | inactive | inactive | –
7 | C1CCCNCCC1 | inactive | inactive | inactive | – | inactive | inactive | inactive | inactive | inactive | inactive | inactive | inactive | inactive | inactive | – | – | inactive | – | –
8 | C#CCN(C)CCCOc1ccc(Cl)cc1Cl | inactive | inactive | inactive | – | inactive | inactive | inactive | – | inactive | inactive | inactive | inactive | inactive | inactive | inactive | – | inactive | inactive | –
